Data from PubChem BioAssay (NCATS).
Results filed as inconclusive are left out. Values without a mark were called inactive. The source made the active and inactive calls. Calls come from the whole dose curve; as a rule, active = well fitted activation curve with a large enough effect; inconclusive = small, poorly fitted or top-dose-only effect; inactive = flat fitted curve, though single readings scatter.
Potency is the fitted concentration of half-maximal effect.

Test: Validation screen for small molecules that induce DNA re-replication in MCF 10A normal breast cells (AID 463097); note: nearly all actives have a fitted effect of over 60% in size; for re-replication induction: 0% is about no effect
Conditions: MCF 10A cells, DNA re-replication phenotype imaging; series mostly up to 46.1 µM; re-replication induction: at the top concentration
Source text: NIH Molecular Libraries Probe Production Network [MLPCN]
NIH Chemical Genomics Center [NCGC]
Assay Provider: Melvin DePamphilis, NICHD, NIH
Eukaryotic cells normally restrict genome duplication to once per cell division. When this process is aberrant, DNA re-replication occurs when cells reinitiate DNA replication before the first round of replication is complete. DNA re-replication induces the DNA damage response, arrests cell proliferation, and triggers apoptosis. The cell cycle components cyclin A, Cdt-1, Cdc6 and geminin are critical regulators of this process and their misregulation results in DNA re-replication in normal and cancer cells. To identify compounds that induce re-replication in normal cells, an image-based assay was used to measure DNA content of nuclei, as detected by the fluorescent DNA binding dye, Hoechst. Cell nuclei were imaged by a fluorescence scanning plate imager and compounds that induce DNA re-replication were identified by the increase of nuclei with elevated fluorescence intensity.
For screening, 250 cells in 5 uL/well were dispensed into black clear 1536-well plates (Aurora) using a solenoid-based dispenser. Following transfer of 23 nL compound or DMSO vehicle by a pin tool, the plates were incubated 48 hr at 37 C and 5% CO2. After addition of 1 uL/well Hoescht stain, the plates were incubated 40 min at 37 C, 5% CO2 and total intensity of fluorescent objects (nuclei) were enumerated by an Acumen Explorer Ex3 (TTP LabTech) fluorescence scanning plate imager (405 nm excitation, 500-530 nm emission).
Keywords: NIH Roadmap, MLPCN, MLI, MLSMR, qHTS, NCGC, DNA replication, cancer
For CC(C)[N+](C)(CCOC(=O)C1c2ccccc2Oc2ccccc21)C(C)C, the “re-replication induction” value was -10.2%. With O=C(CCCN1CCC(O)(c2cccc(C(F)(F)F)c2)CC1)c1ccc(F)cc1 the “re-replication induction” value was 9.64%. With CCNC(=O)N1CCN(CCCC(c2ccc(F)cc2)c2ccc(F)cc2)CC1 the “re-replication induction” value was 28.2%. In the case of CC(=O)[C@]1(O)Cc2c(O)c3c(c(O)c2[C@@H](O[C@H]2C[C@H](N)[C@H](O)[C@H](C)O2)C1)C(=O)c1ccccc1C3=O, the “re-replication induction” value is reported as 5.44%. In the case of CN(C)CCOC(=O)COc1ccc(Cl)cc1, the “re-replication induction” value is reported as -0.202%. For CCN(CC)CCOCCOC(=O)C1(c2ccccc2)CCCC1, the “re-replication induction” value was 18.3%. With CC(C)NCC(O)c1cc(O)cc(O)c1 (stereo not given) the “re-replication induction” value was 2.02%. For Cc1nnc(SCC2=C(C(=O)O)N3C(=O)[C@@H](NC(=O)Cn4cnnn4)[C@H]3SC2)s1, the “re-replication induction” value was -3.8%. For CC(C(=O)O)c1ccc(CC2CCCC2=O)cc1 (stereo not given), the “re-replication induction” value was -0.558%. In the case of CCOC(=O)C1=C(C)NC(C)=C(C(=O)OC)C1c1cccc(Cl)c1Cl (stereo not given), the Potency is reported as 11.2 µM (active). For CC1=NS(=O)(=O)c2cc(Cl)ccc2N1, the “re-replication induction” value was 0.966%. With CCN(Cc1ccncc1)C(=O)C(CO)c1ccccc1 (stereo not given) the “re-replication induction” value was -0.208%. In the case of COc1ccc([C@@H]2Sc3ccccc3N(CCN(C)C)C(=O)[C@@H]2OC(C)=O)cc1, the “re-replication induction” value is reported as 2.01%. For CNCCCN1c2ccccc2CCc2ccccc21, the “re-replication induction” value was 10.6%. For CCCC(C(=O)OCCN(CC)CC)(c1ccccc1)c1ccccc1, the “re-replication induction” value was 17.2%. With COc1ccc(CCN(C)CCCC(C#N)(c2cc(OC)c(OC)c(OC)c2)C(C)C)cc1OC (stereo not given) the “re-replication induction” value was 11.4%. With O=C(O)CN(CCN(CC(=O)O)CC(=O)O)CCN(CC(=O)O)CC(=O)O the “re-replication induction” value was -0.539%. With CC(C)COCC(CN(Cc1ccccc1)c1ccccc1)N1CCCC1 (stereo not given) the “re-replication induction” value was -3.99%. In the case of Brc1c(NC2=NCCN2)ccc2nccnc12, the “re-replication induction” value is reported as -1.45%. In the case of CN1CCN(C2=Nc3ccccc3Oc3ccc(Cl)cc32)CC1, the “re-replication induction” value is reported as 9.64%. With OCCN1CCN(CC/C=C2/c3ccccc3Sc3ccc(C(F)(F)F)cc32)CC1 the Potency was 12.6 µM (active). For CCN(CC)CCNC(=O)c1ccc(NC(C)=O)cc1, the “re-replication induction” value was 7.11%. For Cc1scc2c1N(C(=O)CN1CCN(C)CC1)c1ccccc1NC2=O, the “re-replication induction” value was 9.85%. For CN(C)CC/C=C1\c2ccccc2COc2ccccc21, the “re-replication induction” value was 4.52%. In the case of CN(C)CCN(Cc1cccs1)c1ccccn1, the “re-replication induction” value is reported as 1.41%. With C=CCc1ccccc1OCC(O)CNC(C)C (stereo not given) the “re-replication induction” value was 3.94%. For C[C@]12CCC(=O)C=C1CC[C@@H]1[C@@H]2CC[C@@]2(C)[C@H]1CC[C@]2(O)C(=O)CO, the “re-replication induction” value was -1.21%. In the case of COCCOC(=O)C1=C(C)NC(C)=C(C(=O)OC(C)C)C1c1cccc([N+](=O)[O-])c1 (stereo not given), the “re-replication induction” value is reported as -0.883%. With CN(C)C(=O)Oc1ccc[n+](C)c1 the “re-replication induction” value was -4.15%. With CCN1CCC[C@H]1CNC(=O)c1c(O)c(Cl)cc(Cl)c1OC the “re-replication induction” value was -10.4%. In the case of O=C(O)CP(=O)(O)O, the “re-replication induction” value is reported as -0.911%. For Fc1ccc(C(c2ccc(F)cc2)N2CCN(C/C=C/c3ccccc3)CC2)cc1, the Potency was 12.6 µM (active). For O=C(CCNNC(=O)c1ccncc1)NCc1ccccc1, the “re-replication induction” value was -2.01%. For CN(C)C/C=C(/c1ccc(Br)cc1)c1cccnc1, the “re-replication induction” value was 5.51%. With C[C@]12C=CC(=O)C=C1CC[C@H]1[C@@H]3C[C@@H](O)[C@](O)(C(=O)CO)[C@@]3(C)C[C@H](O)[C@@]12F the “re-replication induction” value was 4.15%. For CCCNC(C)C(=O)Nc1ccccc1C (stereo not given), the “re-replication induction” value was 4.45%. For NC(Cc1ccc(Cl)cc1)C(=O)O (stereo not given), the “re-replication induction” value was -1.69%. For C[C@]12CCC(=O)C=C1CC[C@@H]1[C@@H]2C(=O)C[C@@]2(C)[C@H]1CC[C@]2(O)C(=O)CO, the “re-replication induction” value was -3.91%. With CCn1ccnc1CC1COc2ccccc2O1 (stereo not given) the “re-replication induction” value was 15.1%. For Nc1c2c(nc3ccccc13)CCCC2O (stereo not given), the “re-replication induction” value was 2.42%.
